Activity calls are given as the source filed them. Rule for the calls: active = hit-call score of the fitted dose curve at least 0.9, where 1 is the maximum; inactive = score below 0.9.
How the values were obtained:
[1] = target: CCAAT/enhancer-binding protein beta (Homo sapiens) (UniProt P17676); assay: ATG_C_EBP_CIS: Attagene CIS-FACTORIAL HepG2 Assay for human CCAAT/Enhancer Binding Protein (C/EBP) beta (AID 2282927); details: HepG2 Attagene cis-factorial transcription factor reporter; actives raise or lower the signal
How it was run: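 HepG2 transiently transfected with multiplexed reporter units under cis-regulatory promoters reporting endogenous C/EBPb activity. After 24 h exposure, reporter mRNA assayed by RT-PCR, fluorescent labelling, HpaI digestion and capillary electrophoresis; bidirectional fitting versus DMSO.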

[2] = ATG_CMV_CIS: Attagene CIS-FACTORIAL HepG2 Assay for human CMV (Internal Marker) (AID 2282928); details: HepG2 CMV promoter reporter, transcription factor profiling; actives raise or lower the signal;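 note: endpoint acts as a background internal control marker rather than a target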
How it was run: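 CMV internal-marker background readout in transiently transfected HepG2 cells bearing cis-regulated reporter units. Reporter mRNA is measured 24 h after dosing by RT-PCR and capillary electrophoresis, with bidirectional fitting against DMSO.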

[3] = ATG_AP_1_CIS: Attagene CIS-FACTORIAL HepG2 Assay for human Activator Protein 1 (AP-1) (AID 2282931); details: HepG2 Attagene cis-factorial AP-1 reporter mRNA; actives raise or lower the signal
How it was run: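 After 24 h incubation with test chemical, RNA from transfected HepG2 cells was reverse-transcribed, amplified, fluorescently labelled and digested before capillary electrophoresis. Reporters were driven by cis-regulatory promoters; activity fitted bidirectionally versus DMSO.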

[4] = ATG_AP_2_CIS: Attagene CIS-FACTORIAL HepG2 Assay for human Activator Protein 2 (AP-2) (AID 2282932); details: HepG2 AP-2 cis-reporter, Attagene transcription factor profiling; actives raise or lower the signal
How it was run: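 HepG2 cells transiently transfected with cis-element reporter units and exposed for 24 h. Reporter mRNA measured by RT-PCR, FAM labelling, HpaI digestion and capillary electrophoresis. Changes in either direction fitted relative to DMSO.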

[5] = ATG_BRE_CIS: Attagene CIS-FACTORIAL HepG2 Assay for human Bone Morphogenetic Protein (BMP) Response Element (BRE) (AID 2282933); details: HepG2 BMP response element reporter, Attagene transcription factor profiling; actives raise or lower the signal
How it was run: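 A HepG2 multiplex reporter system measured inducible reporter mRNA 24 h post-dosing. Detection: RT-PCR, 6-FAM primer extension, HpaI digestion, capillary electrophoresis. Activity fitted bidirectionally relative to DMSO.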

[6] = ATG_E_Box_CIS: Attagene CIS-FACTORIAL HepG2 Assay for human Enhancer Box (E-box) (AID 2282936); details: HepG2 E-box cis-reporter transcription, actives raise or lower the signal
How it was run: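 HepG2 cells transiently transfected with multiplexed cis-element reporter units, dosed 24 h; reporter mRNA quantified by RT-PCR, 6-FAM labelling, HpaI digestion and capillary electrophoresis. E-box (USF1) signal fitted bidirectionally vs DMSO.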

[7] = ATG_M_61_CIS: Attagene CIS-FACTORIAL HepG2 Assay for M61 Transcription Factor (Internal Marker) (AID 2282937); details: HepG2 Attagene CIS-FACTORIAL M61 internal marker reporter; actives raise or lower the signal
How it was run: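 Using transiently transfected HepG2 liver cells, reporter transcript levels were assessed 24 h post-dosing by RT-PCR and capillary electrophoresis. Changes in either direction were fitted relative to DMSO controls.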

[8] = ATG_EGR_CIS: Attagene CIS-FACTORIAL HepG2 Assay for human Early Growth Response 1 (EGR1) (AID 2282938); details: HepG2 Attagene CIS-FACTORIAL EGR reporter mRNA; actives raise or lower the signal
How it was run: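 Fluorescent capillary-electrophoresis signal of reporter cDNA fragments serves as read-out. HepG2 cells bear transiently transfected cis-promoter reporter units and are exposed 24 h; gain- or loss-of-signal is fitted against DMSO.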

[9] = ATG_Ets_CIS: Attagene CIS-FACTORIAL HepG2 Assay for human Erythroblast Transformation Specific (ETS) (AID 2282941); details: HepG2 ETS cis-reporter transcription, actives raise or lower the signal
How it was run: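 HepG2 cells transfected with multiple cis-regulated reporter units measuring endogenous ETS-driven transcription, 24 h after dosing. Reporter mRNA quantified by RT-PCR with capillary electrophoresis; bidirectional fit relative to DMSO.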

[10] = ATG_FoxO_CIS: Attagene CIS-FACTORIAL HepG2 Assay for human Forkhead box O (FoxO) (AID 2282943); details: HepG2 Attagene cis-reporter, FoxO element, mRNA; actives raise or lower the signal
How it was run: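 HepG2 cells transiently transfected with cis-element-driven reporter units report endogenous FoxO activity. After 24 h chemical exposure, reporter mRNA quantified by RT-PCR, fluorescent labeling, HpaI digestion and capillary electrophoresis; bidirectional fit versus DMSO.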

[11] = ATG_GATA_CIS: Attagene CIS-FACTORIAL HepG2 Assay for human GATA Binding Protein (AID 2282944); details: HepG2 GATA cis-element reporter, Attagene multiplex mRNA; actives raise or lower the signal
How it was run: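 Transfected cis-reporter HepG2 cells were treated with chemicals for 24 hours. Total RNA was then converted to cDNA, amplified with reporter-specific primers and analysed by fluorescent capillary electrophoresis, using DMSO-treated wells as baseline.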

[12] = ATG_ISRE_CIS: Attagene CIS-FACTORIAL HepG2 Assay for human Interferon Regulatory Factor 1 (IRF1) binding to an Interferon-Stimulated Response Element (ISRE) (AID 2282948); details: HepG2 ISRE cis-reporter (Attagene), mRNA transcription readout; actives raise or lower the signal
How it was run: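 Transiently transfected HepG2 cells carrying cis-element reporter units, dosed 24 hours. Reporter mRNA quantified by RT-PCR, fluorescent primer extension, HpaI digestion and capillary electrophoresis. Bidirectional fitting relative to DMSO.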

[13] = ATG_M_06_CIS: Attagene CIS-FACTORIAL HepG2 Assay for M06 Transcription Factor (Internal Marker) (AID 2282950); details: HepG2 Attagene CIS-FACTORIAL M06 internal marker reporter; actives raise or lower the signal
How it was run: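 Cells (HepG2, transiently carrying cis-driven reporter units) receive chemical for 24 h before RNA isolation. Reporter cDNA is PCR-amplified, FAM-labelled by primer extension, HpaI-digested and sized on a capillary analyser.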

[14] = ATG_MRE_CIS: Attagene CIS-FACTORIAL HepG2 Assay for human Metal Responsive Element (MRE) (AID 2282954); details: HepG2 MRE cis-reporter transcription, Attagene multiplex; actives raise or lower the signal
How it was run: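 HepG2 cells transiently transfected with cis-element-driven reporter units; mRNA measured 24 h after dosing. Reporter transcripts quantified by RT-PCR, FAM labelling, HpaI digestion and capillary electrophoresis; bidirectional fit versus DMSO.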

[15] = target: Paired box protein Pax-6 (Homo sapiens) (UniProt P26367); assay: ATG_Pax6_CIS: Attagene CIS-FACTORIAL HepG2 Assay for human Paired Box 6 (PAX6) (AID 2282956); details: HepG2 CIS-FACTORIAL PAX6 reporter transcription, RNA readout; actives raise or lower the signal
How it was run: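 HepG2 cells transiently transfected with cis-promoter-driven multiplexed reporter units sensing endogenous transcription factor activity; 24 h chemical exposure. Reporter mRNA quantified by RT-PCR, 6-FAM labelling, HpaI digestion and capillary electrophoresis; bidirectional fit versus DMSO baseline.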

[16] = target: Transcription factor Sp1 (Homo sapiens) (UniProt P08047); assay: ATG_Sp1_CIS: Attagene CIS-FACTORIAL HepG2 Assay for human Specificity Protein 1 (Sp1) (AID 2282961); details: HepG2 Sp1 cis-reporter transcription, actives raise or lower the signal
How it was run: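 After transient transfection of HepG2 cells with cis-promoter reporter units and 24 h chemical treatment, reporter transcripts were quantified by RT-PCR and capillary electrophoresis fluorescence. Gain- and loss-of-signal fitted against DMSO.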

[17] = ATG_SREBP_CIS: Attagene CIS-FACTORIAL HepG2 Assay for human Sterol Regulatory Element Binding (SREBP) (AID 2282962); details: HepG2 Attagene cis-factorial SREBP reporter, mRNA; actives raise or lower the signal
How it was run: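 HepG2 cells transiently transfected with multiplexed cis-promoter reporter units sensing endogenous transcription factors; reporter mRNA measured 24 h after dosing by RT-PCR, 6-FAM labeling, HpaI digestion and capillary electrophoresis. Bidirectional fit versus DMSO.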

[18] = target: Signal transducer and activator of transcription 3 (Homo sapiens) (UniProt P40763); assay: ATG_STAT3_CIS: Attagene CIS-FACTORIAL HepG2 Assay for human Signal Transducer and Activator of Transcription 3 (STAT3) (AID 2282963); details: HepG2, Attagene cis-factorial STAT3 reporter transcription; actives raise or lower the signal
How it was run: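 HepG2 cells transiently transfected with multiple cis-element-driven reporter units report endogenous transcription factor activity. After 24 h compound exposure, reporter mRNA is measured by RT-PCR, 6-FAM labelling, HpaI digestion and capillary electrophoresis. Fitted bidirectionally versus DMSO.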

[19] = ATG_TAL_CIS: Attagene CIS-FACTORIAL HepG2 Assay for human TAL Basal Promoter (AID 2282966); details: HepG2 Attagene cis-factorial TAL promoter reporter; actives raise or lower the signal;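 note: background control endpoint measuring basal TAL promoter reporter mRNA not a specific factor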
How it was run: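 RT-PCR plus capillary electrophoresis quantifies reporter mRNA induction in transiently transfected HepG2 cells after 24 h chemical treatment. DMSO serves as negative control and baseline for bidirectional fitting.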

[20] = target: X-box-binding protein 1 (Homo sapiens) (UniProt P17861); assay: ATG_Xbp1_CIS: Attagene CIS-FACTORIAL HepG2 Assay for human X-box Binding Protein 1 (XBP1) (AID 2282972); details: HepG2 XBP1 cis-element reporter, Attagene multiplex; actives raise or lower the signal
How it was run: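 HepG2 cells transiently transfected with multiple cis-element reporter units report endogenous TF activity; 24 h exposure, then reporter mRNA measured by RT-PCR, 6-FAM labelling, HpaI digestion and capillary electrophoresis. Bidirectional fitting versus DMSO.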

Measured: AC50

Chain of CCAAT/enhancer-binding protein beta (Homo sapiens) (P17676 whole entry, looked up): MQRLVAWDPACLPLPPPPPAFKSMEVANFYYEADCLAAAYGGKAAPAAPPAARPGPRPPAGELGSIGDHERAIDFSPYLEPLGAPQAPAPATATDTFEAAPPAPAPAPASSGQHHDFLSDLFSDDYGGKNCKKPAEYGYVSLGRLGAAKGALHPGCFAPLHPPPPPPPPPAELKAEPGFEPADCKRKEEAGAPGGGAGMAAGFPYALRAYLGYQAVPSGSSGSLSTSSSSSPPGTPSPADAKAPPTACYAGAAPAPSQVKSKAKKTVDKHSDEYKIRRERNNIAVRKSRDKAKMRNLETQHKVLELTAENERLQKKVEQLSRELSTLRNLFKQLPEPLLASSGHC
Chain of X-box-binding protein 1 (Homo sapiens) (P17861 whole entry, looked up): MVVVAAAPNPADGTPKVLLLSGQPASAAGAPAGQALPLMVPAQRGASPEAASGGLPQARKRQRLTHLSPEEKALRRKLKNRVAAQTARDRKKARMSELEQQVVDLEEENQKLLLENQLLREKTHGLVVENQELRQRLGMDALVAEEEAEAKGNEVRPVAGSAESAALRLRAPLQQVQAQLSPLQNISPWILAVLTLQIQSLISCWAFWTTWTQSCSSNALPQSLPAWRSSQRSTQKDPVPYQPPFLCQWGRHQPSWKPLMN
Chain of Paired box protein Pax-6 (Homo sapiens) (P26367 whole entry, looked up): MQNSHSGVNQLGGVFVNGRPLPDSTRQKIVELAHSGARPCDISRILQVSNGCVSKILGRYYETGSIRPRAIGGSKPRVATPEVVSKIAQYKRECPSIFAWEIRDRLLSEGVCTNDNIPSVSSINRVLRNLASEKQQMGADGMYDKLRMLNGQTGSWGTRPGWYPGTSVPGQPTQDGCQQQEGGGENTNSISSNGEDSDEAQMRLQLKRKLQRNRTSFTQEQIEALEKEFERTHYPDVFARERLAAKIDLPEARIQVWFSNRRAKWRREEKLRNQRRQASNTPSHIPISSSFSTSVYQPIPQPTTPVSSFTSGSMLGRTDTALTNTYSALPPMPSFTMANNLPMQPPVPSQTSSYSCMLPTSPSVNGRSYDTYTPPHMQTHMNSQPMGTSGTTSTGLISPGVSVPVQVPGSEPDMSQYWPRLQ
Chain of Transcription factor Sp1 (Homo sapiens) (P08047 whole entry, looked up): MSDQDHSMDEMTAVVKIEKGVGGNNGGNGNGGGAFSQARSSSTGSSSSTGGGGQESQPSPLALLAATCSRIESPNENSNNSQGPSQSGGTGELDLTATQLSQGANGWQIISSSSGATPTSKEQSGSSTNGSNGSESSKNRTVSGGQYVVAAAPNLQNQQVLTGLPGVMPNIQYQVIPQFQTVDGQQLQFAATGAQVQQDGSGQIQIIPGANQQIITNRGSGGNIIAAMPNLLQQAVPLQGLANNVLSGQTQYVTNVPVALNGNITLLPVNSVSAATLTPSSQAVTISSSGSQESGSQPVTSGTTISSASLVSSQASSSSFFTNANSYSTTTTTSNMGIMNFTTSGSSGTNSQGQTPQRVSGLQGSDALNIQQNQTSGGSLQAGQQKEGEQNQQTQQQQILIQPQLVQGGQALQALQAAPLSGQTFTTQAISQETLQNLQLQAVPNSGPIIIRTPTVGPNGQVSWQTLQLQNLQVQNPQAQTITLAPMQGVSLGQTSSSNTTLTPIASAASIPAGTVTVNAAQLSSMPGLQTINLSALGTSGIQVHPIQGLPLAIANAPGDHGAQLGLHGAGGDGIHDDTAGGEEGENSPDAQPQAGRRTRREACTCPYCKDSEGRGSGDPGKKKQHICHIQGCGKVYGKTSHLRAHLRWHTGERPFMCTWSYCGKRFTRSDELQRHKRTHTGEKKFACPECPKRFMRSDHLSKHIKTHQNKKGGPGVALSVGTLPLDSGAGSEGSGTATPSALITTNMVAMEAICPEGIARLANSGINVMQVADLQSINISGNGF
Chain of Signal transducer and activator of transcription 3 (Homo sapiens) (P40763 whole entry, looked up): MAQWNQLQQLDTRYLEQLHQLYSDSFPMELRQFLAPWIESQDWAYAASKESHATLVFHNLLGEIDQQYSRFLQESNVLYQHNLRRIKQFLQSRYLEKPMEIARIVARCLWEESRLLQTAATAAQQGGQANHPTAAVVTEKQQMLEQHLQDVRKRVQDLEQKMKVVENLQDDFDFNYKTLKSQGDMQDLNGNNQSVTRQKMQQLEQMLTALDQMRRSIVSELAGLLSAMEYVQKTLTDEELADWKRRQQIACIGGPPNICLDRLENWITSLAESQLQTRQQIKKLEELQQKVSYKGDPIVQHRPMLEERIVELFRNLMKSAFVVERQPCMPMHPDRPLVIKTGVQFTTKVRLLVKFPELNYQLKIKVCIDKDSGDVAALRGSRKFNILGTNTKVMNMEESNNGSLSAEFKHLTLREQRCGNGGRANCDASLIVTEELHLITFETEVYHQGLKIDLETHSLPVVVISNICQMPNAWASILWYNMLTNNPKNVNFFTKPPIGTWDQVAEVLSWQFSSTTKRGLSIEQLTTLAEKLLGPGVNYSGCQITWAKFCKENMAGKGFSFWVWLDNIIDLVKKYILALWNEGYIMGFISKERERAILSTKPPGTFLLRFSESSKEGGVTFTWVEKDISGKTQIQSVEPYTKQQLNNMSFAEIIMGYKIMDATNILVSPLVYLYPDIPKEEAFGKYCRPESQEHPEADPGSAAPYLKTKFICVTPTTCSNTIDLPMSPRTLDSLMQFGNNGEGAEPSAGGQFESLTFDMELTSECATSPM

Brc1ccc(Oc2ccc(Br)cc2)cc1
active: [2] 40.4 µM | [3] 56.5 µM | [5] 86.9 µM
inactive: all other assays above

CC(C)CC(=O)CC(C)CC(C)C (stereo not given)
inactive: all assays above

COC(=O)CCSCCC(=O)OC
inactive: all assays above

Oc1ccc(Oc2ccccc2)cc1
active: [2] 44.9 µM | [14] 79 µM
inactive: all other assays above

CCO[Si](CCCN)(OCC)OCC
inactive: all assays above

CCCCCCCC#N
inactive: all assays above

Nc1nnc(-c2ccc([N+](=O)[O-])o2)o1
active: [3] 33.4 µM
inactive: all other assays above

Cc1cccnc1
active: [1] 100 µM | [3] 58 µM | [5] 167 µM | [9] 165 µM | [12] 164 µM
inactive: all other assays above

NC(N)=Nc1nc(CSCCC(N)=NS(N)(=O)=O)cs1
inactive: all assays above

Reference: PubChem BioAssay (EPA / NIEHS)
